Structures are written as SMILES. About 14,000 (4.5%) of roughly 310,000 compounds showed an effect of 50% or more. The effect is printed as a negative number. Shown is part of a subset that was picked to be rich in strong results.
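Note: peak tail current of the secondary pulse compared with the same well before compound.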

human ether-à-go-go-related gene (hERG) potassium channel, sequence (Q12809 whole entry, looked up): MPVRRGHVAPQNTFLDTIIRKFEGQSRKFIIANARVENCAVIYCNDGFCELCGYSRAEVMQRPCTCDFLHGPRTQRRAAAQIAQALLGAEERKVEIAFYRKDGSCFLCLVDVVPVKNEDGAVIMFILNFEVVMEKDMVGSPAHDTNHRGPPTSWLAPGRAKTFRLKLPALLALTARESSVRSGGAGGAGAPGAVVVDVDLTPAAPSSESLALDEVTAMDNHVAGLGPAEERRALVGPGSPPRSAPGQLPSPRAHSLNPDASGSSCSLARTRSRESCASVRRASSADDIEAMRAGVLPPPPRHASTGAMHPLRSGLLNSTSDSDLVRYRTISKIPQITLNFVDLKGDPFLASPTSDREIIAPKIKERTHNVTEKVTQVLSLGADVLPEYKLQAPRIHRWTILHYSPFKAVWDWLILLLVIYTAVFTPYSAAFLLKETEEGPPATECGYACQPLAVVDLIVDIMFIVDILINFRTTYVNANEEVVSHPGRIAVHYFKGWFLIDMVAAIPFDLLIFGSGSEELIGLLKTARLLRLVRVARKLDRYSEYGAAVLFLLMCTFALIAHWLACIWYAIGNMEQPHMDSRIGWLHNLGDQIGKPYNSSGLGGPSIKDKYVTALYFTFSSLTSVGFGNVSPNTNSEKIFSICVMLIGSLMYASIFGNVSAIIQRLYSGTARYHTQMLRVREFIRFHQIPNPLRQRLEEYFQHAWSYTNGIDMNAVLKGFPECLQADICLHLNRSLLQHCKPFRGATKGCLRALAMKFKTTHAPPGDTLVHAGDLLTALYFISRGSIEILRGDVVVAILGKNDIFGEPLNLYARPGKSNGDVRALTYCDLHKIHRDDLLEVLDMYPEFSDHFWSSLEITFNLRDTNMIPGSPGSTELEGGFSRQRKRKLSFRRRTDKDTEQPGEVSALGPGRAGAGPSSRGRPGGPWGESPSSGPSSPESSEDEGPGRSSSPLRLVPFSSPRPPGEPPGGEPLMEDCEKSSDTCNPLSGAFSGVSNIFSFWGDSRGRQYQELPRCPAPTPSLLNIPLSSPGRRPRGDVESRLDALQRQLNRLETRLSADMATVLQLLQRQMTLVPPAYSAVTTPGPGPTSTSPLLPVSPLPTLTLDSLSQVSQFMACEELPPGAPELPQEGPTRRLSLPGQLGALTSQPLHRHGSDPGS

The assay concerns the target human ether-à-go-go-related gene (hERG) potassium channel (human, UniProt Q12809). Put plainly: primary screen, population patch clamp on CHO cells stably expressing hERG; higher = less effect of the substance.
With `COc1ccc(CNCCc2ccccc2)cc1OCC(N)=O`, the “hERG current change (%, negative = inhibition) at 10uM” value was -12%.

For the compound `Cc1ccc(C(=O)NC(C)c2ccc(-n3ccnc3)cc2)c(C)c1` (stereo not drawn), the “hERG current change (%, negative = inhibition) at 10uM” value is given as -57.4%.

In the case of `COc1ccc(CCN(C(=O)c2ccc(F)cc2)C2=CC3CCC(C2)N3C)cc1OC.Cl` (stereo not drawn), the “hERG current change (%, negative = inhibition) at 10uM” value was -46.6%.

For the compound `COc1ccc(C(=O)C2CCCN(Cc3nc4ccccc4nc3C)C2)cc1OC` (stereo not drawn), the “hERG current change (%, negative = inhibition) at 10uM” value was -84.9%.

In the case of `CC(=O)C1=C(O)C(=O)N(c2ccc(Br)cn2)C1c1ccccc1[N+](=O)[O-]` (stereo not drawn), the “hERG current change (%, negative = inhibition) at 10uM” value was 20.2%.

Take `Cc1cc(NC(=O)C(C)SCC(=O)Nc2ccccc2N2CCCC2)no1` (stereo not drawn): the “hERG current change (%, negative = inhibition) at 10uM” value is recorded as 15.1%.

Turning to `COC(=O)[C@@H](NC(=O)NCCC1=CCCCC1)C(C)C`, the “hERG current change (%, negative = inhibition) at 10uM” value came to -3.29%.

Consider `O=C(CCCc1nc2ccccc2s1)N1CCN(c2ccccc2F)CC1`, for which the “hERG current change (%, negative = inhibition) at 10uM” value turned out to be -31.3%.

Turning to `C/C(=N\NC(=O)c1cc(-c2cccc([N+](=O)[O-])c2)n[nH]1)c1ccc(F)cc1`, the “hERG current change (%, negative = inhibition) at 10uM” value is given as 8.28%.

Regarding `CCCC1=NN(C(=O)Cc2ccc(OC)c(OC)c2)C(O)(C(F)(F)F)C1` (stereo not drawn), the “hERG current change (%, negative = inhibition) at 10uM” value was 0.733%.

As to `CC1CC2(CC(C)(C(=O)CSc3nc4ccccc4s3)OC2=O)C(=O)O1` (stereo not drawn), the “hERG current change (%, negative = inhibition) at 10uM” value was -1.16%.

Turning to `CCOC(CNC(=O)c1cccn2c(=O)c3c(C)c(C)sc3nc12)OCC`, the “hERG current change (%, negative = inhibition) at 10uM” value worked out at -12.5%.

For the compound `CCCCOCCCNC(=O)c1c(-c2ccccc2)noc1C`, the “hERG current change (%, negative = inhibition) at 10uM” value was 3.4%.

On to `CNc1ccc(Br)cc(C(=O)/C=C/c2cccc(OC)c2)c1=O`, for which the “hERG current change (%, negative = inhibition) at 10uM” value is on record as -1.19%.

For `Cc1nccc2c1[nH]c1ccccc12`, the “hERG current change (%, negative = inhibition) at 10uM” value came out at 2.16%.

In the case of `COc1ccc(C(=O)N2CCC(CCC(=O)Nc3cccc(C)c3)CC2)cc1`, the “hERG current change (%, negative = inhibition) at 10uM” value is recorded as -68.3%.

On to `CC1CCC(C(C)C)C(OC(=O)Cn2c(-c3ccc(F)cc3)[n+](C)c3ccccc32)C1.[Cl-]` (stereo not drawn), for which the “hERG current change (%, negative = inhibition) at 10uM” value was -76.3%.

`CCn1cnc2cc(NCc3ccc(Cl)cc3)ccc21`: the “hERG current change (%, negative = inhibition) at 10uM” value is -68%.

As for `COc1ccc(C(=O)Nc2ccc(NC(=O)C(C)C)nc2)cc1`, the “hERG current change (%, negative = inhibition) at 10uM” value was 18.9%.

Turning to `O=C(c1ccc(OC2CCN(CCc3ccccc3)CC2)cc1)N1CCCC1`, the “hERG current change (%, negative = inhibition) at 10uM” value is on record as -30%.

`CCCCC(=O)Nc1cc(Cl)ccc1C(=O)O`: the “hERG current change (%, negative = inhibition) at 10uM” value is 27.6%.

In the case of `O=C(CN1CCN(c2ccccc2O)CC1)Nc1ccc([N+](=O)[O-])cc1Br`, the “hERG current change (%, negative = inhibition) at 10uM” value came to -6.3%.

Take `Cl.NC(=NCCc1ccccc1)c1cccc([N+](=O)[O-])c1`: the “hERG current change (%, negative = inhibition) at 10uM” value is on record as -57.7%.

For the compound `CS(=O)(=O)N1CCN(C(=O)c2cc(-c3ccncc3)nc3ccc(Cl)cc23)CC1`, the “hERG current change (%, negative = inhibition) at 10uM” value is recorded as -12.8%.

As for `COc1cc(NC(=O)CN2CCN(C(=O)C3CCCO3)CC2)c(OC)cc1Cl` (stereo not drawn), the “hERG current change (%, negative = inhibition) at 10uM” value was -12.5%.

In the case of `O=C(COC(=O)c1ccc(O)cc1)NCC1COc2ccccc2O1` (stereo not drawn), the “hERG current change (%, negative = inhibition) at 10uM” value was -3.35%.

For `Cn1cc(P(=S)(N2CCOCC2)N2CCOCC2)cc1P(=O)(N1CCOCC1)N1CCOCC1`, the “hERG current change (%, negative = inhibition) at 10uM” value is on record as 7.36%.

With `CC(C)C[C@@H](CSc1ccccc1)N1CCN(CC(C)C)CCC1=O`, the “hERG current change (%, negative = inhibition) at 10uM” value is listed as -75%.

Turning to `CCc1cccc(NC(=O)CCc2c(C)nn(-c3ccc(N4CCOCC4)nn3)c2C)c1`, the “hERG current change (%, negative = inhibition) at 10uM” value was -51.4%.

As to `Cc1cn(-c2ccc(Br)cc2)[nH]c1=O`, the “hERG current change (%, negative = inhibition) at 10uM” value is listed as 8.3%.

As to `COc1ccc(N2CCC(CNC(=S)Nc3c(C)cccc3C)C2)cc1` (stereo not drawn), the “hERG current change (%, negative = inhibition) at 10uM” value is on record as -4.72%.

Consider `CC(NC(=O)Cn1ccsc1=N)C12CC3CC(CC(C3)C1)C2.Cl` (stereo not drawn), for which the “hERG current change (%, negative = inhibition) at 10uM” value came to -34.4%.

`CCOC(=O)/C(C#N)=C/c1cccc(C)c1`: the “hERG current change (%, negative = inhibition) at 10uM” value came out at 12.6%.

`N#Cc1cnc(Nc2ccc(F)cc2)nc1N`: the “hERG current change (%, negative = inhibition) at 10uM” value was -2.18%.

For the compound `N#Cc1nc(-c2ccco2)oc1N1CCOCC1`, the “hERG current change (%, negative = inhibition) at 10uM” value is recorded as 4.48%.

`Nc1cccc2c1C(=O)N(CCOc1ccccc1F)C2=O`: the “hERG current change (%, negative = inhibition) at 10uM” value is listed as 20.2%.

With `CSc1ncccc1C(=O)NCc1ccccc1Cl`, the “hERG current change (%, negative = inhibition) at 10uM” value is listed as -7.25%.

As to `CCN1CCc2c(sc(NC(=O)c3ccc4ccccc4c3)c2C(N)=O)C1.Cl`, the “hERG current change (%, negative = inhibition) at 10uM” value was 7.59%.

As to `COc1ccc(C(=O)N/N=C/c2ccc(OC)c(COc3ccc(F)cc3F)c2)cc1`, the “hERG current change (%, negative = inhibition) at 10uM” value came to 3.74%.

Regarding `CCOC(=O)C(C)NC(=O)c1cn(-c2ccc(OC)cc2)c(=O)c2ccccc12` (stereo not drawn), the “hERG current change (%, negative = inhibition) at 10uM” value is reported as 5.7%.

In the case of `COc1ccc(Cl)cc1NC(=O)COC(=O)c1c(-c2ccccc2)noc1C`, the “hERG current change (%, negative = inhibition) at 10uM” value is -2.53%.

On to `CCCCn1c(=O)[nH]c(=O)c2c1nc(-c1ccc(OC(F)F)c(OC)c1)n2C`, for which the “hERG current change (%, negative = inhibition) at 10uM” value is on record as 17.1%.

Take `O=C(COC(=O)/C=C/c1ccc(Cl)cc1)NCCN1C(=O)CSC1=O`: the “hERG current change (%, negative = inhibition) at 10uM” value is listed as -21.2%.

On to `O=C(c1ccc([N+](=O)[O-])cc1)N1CCN(C(=O)c2ccco2)CC1`, for which the “hERG current change (%, negative = inhibition) at 10uM” value was -47.4%.

For the compound `CCOC(=O)c1sc(=NC(=O)COc2ccc(Cl)cc2)n(C)c1C`, the “hERG current change (%, negative = inhibition) at 10uM” value is 3.44%.

For the compound `CN1CC(C(=O)c2ccc(Cl)cc2)C(c2ccc(N(C)C)cc2)C1` (stereo not drawn), the “hERG current change (%, negative = inhibition) at 10uM” value is -57.9%.

Consider `COc1ccc(CCNC(=O)CN2CCN(Cc3ccccc3F)C2=O)cc1OC`, for which the “hERG current change (%, negative = inhibition) at 10uM” value turned out to be 8.26%.

With `C(=C\c1ccccc1)/CSc1nnc(-c2ccccn2)n1Cc1ccco1`, the “hERG current change (%, negative = inhibition) at 10uM” value is recorded as -50.9%.

Take `Cc1ccc(CNC(=O)Cn2cnc(S(=O)(=O)N3CCCCC3)c2)o1`: the “hERG current change (%, negative = inhibition) at 10uM” value is given as -2.35%.

For `CC(=O)c1cc(-c2ccccc2)n(CCC(=O)NC2CCCC2)c1C`, the “hERG current change (%, negative = inhibition) at 10uM” value is listed as 0.876%.

With `OCCOCCn1c(C(CO)Nc2nc(-c3ccccc3Br)cs2)nc2ccccc21` (stereo not drawn), the “hERG current change (%, negative = inhibition) at 10uM” value is reported as -72%.

Regarding `O=C(Cc1cccc(F)c1F)NC1CCCN(Cc2ccc(Cl)cc2)C1` (stereo not drawn), the “hERG current change (%, negative = inhibition) at 10uM” value was determined as -21.7%.

As for `CC(C)Oc1cccc(C(=O)C2CCCN(Cc3ccc(Oc4ncccn4)cc3)C2)c1` (stereo not drawn), the “hERG current change (%, negative = inhibition) at 10uM” value is given as -62.6%.

Regarding `O=C(Nc1ccc(N2CCOCC2)cc1)c1ccc(-c2ccccc2[N+](=O)[O-])o1`, the “hERG current change (%, negative = inhibition) at 10uM” value is 15.9%.

Regarding `O=C(Nc1ccccc1C(F)(F)F)c1ccc(CN2CCC(Cc3ccccc3)CC2)cc1`, the “hERG current change (%, negative = inhibition) at 10uM” value was -42.4%.

On to `CCn1ccnc1CN1CCc2c([nH]c3ccccc23)C1C(C)(C)C` (stereo not drawn), for which the “hERG current change (%, negative = inhibition) at 10uM” value is -59.7%.

For `COc1ccc(CSCCc2n[nH]c(=S)n2-c2ccccc2)cc1`, the “hERG current change (%, negative = inhibition) at 10uM” value is 20.1%.

These data come from publication PMC4336329 (PLoS ONE, 2015).
